Here are results for 36 molecules from PubChem BioAssay (Tox21).

In test [1] the target is Retinoic acid receptor RXR-alpha (Homo sapiens) (UniProt P19793). Description: qHTS assay to identify small molecule agonists of the RXR signaling pathway (AID 1159527; calls by dose curve; note: nearly all actives have a fitted effect of over 35% in size; note: potency is the fitted concentration of half-maximal effect). The method, boiled down:
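qHTS of the Tox21 10K library in GeneBLAzer RXR-alpha HEK 293T cells carrying a beta-lactamase reporter […]; 16 hr treatment, 9-cis retinoic acid as agonist control, FRET read-out.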
(In general: In qHTS, concentration-response curves come from the screen itself.)

Test [2] in a line: qHTS assay to identify small molecule agonists of the RXR signaling pathway - cell viability counter screen (AID 1159529). For activity change, negative = cytotoxicity: series mostly up to about 77 µM. Note: nearly all actives have a fitted effect of over 50% in size. Note: potency is the fitted concentration of half-maximal effect. The method, boiled down:
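Cell viability is measured by CellTiter-Glo luminescence, 30 min at room temperature, in wells already read for beta-lactamase. Engineered HEK 293T cells (RXR-alpha-UAS-bla) are dosed 16 hr at 37 C. Tetraoctyl ammonium bromide serves as positive control.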

Test [3] in a line: qHTS assay to identify small molecule antagonists of the retinoid acid receptor (RAR) signaling pathway - cell viability counter screen (AID 1159551). Note: nearly all actives have a fitted effect of over 35% in size. The method, boiled down:
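Following overnight attachment, C3RL4 reporter cells received DMSO-dissolved compounds and then retinol (1 uM final). Six hours later at 37 C, ATP content was measured by CellTiter-Glo luminescence.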

Test [4] can be described thus: qHTS assay to identify small molecule antagonists of the retinoic acid receptor (RAR) signaling pathway (AID 1159552; note: nearly all actives have a fitted effect of over 50% in size). The method, boiled down:
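Quantitative HTS in C3RL4 RARE-luciferase reporter cells. Compounds were added with 1 uM (final) retinol; luminescence was read after 6 hr.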

Test [5] can be described thus: qHTS assay to identify small molecule agonists of the retinoic acid receptor (RAR) signaling pathway (AID 1159553). The method, boiled down:
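Cell line C3RL4, RARE luciferase reporter. Treatment: compounds in DMSO, 6 hr, 37 C, 5% CO2, after overnight plating. Detection: luminescence, 30 min RT after reagent.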

Test [6] can be described thus: qHTS assay to identify small molecule antagonists of the estrogen related receptor (ERR) signaling pathway - cell viability counter screen (AID 1224818).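 Note: series mostly up to about 46 µM; viability measured after 17.5 h of compound exposure.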 The method, boiled down: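 Here, ERR cells are plated at 2,000 cells per well, allowed 6 h to attach, and treated with compounds in DMSO for 17.5 h at 37 C. CellTiter-Fluor is then added and fluorescence read after 30 min.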

A short description of test [7]: qHTS assay to identify small molecule antagonists of the estrogen related receptor (ERR) signaling pathway (AID 1224819;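 note: luminescence from an ERR-driven luciferase reporter measured with One-Glo reagent; series mostly up to about 46 µM; nearly all actives have a fitted effect of over 50% in size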). The method, boiled down: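 LOPAC library screened for antagonism as reduced One-Glo luminescence in ERR reporter cells (2,000/well). Compounds were added after 6 h pre-incubation and left 18 h at 37C; reading followed a 30 min room-temperature reagent step.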

Test [8] in a line: qHTS assay to identify small molecule agonists of the estrogen related receptor (ERR) signaling pathway (AID 1224820). The method, boiled down:
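Quantitative HTS of the LOPAC library used NTP ERR reporter cells treated 18 h at 37 C. Signal is luminescence after One-Glo addition and a 30 min room-temperature incubation.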

Test [9] concerns estrogen-related receptor alpha (ERRalpha) with PGC-1alpha coactivator, human. Nature of the test: qHTS assay to identify small molecule antagonists of the estrogen related receptor signaling pathway with the pleiotropic PPARgamma coactivator (PGC) (AID 1224821; calls by dose curve;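 note: series mostly up to about 46 µM; lower luminescence signal means antagonism of PGC/ERR signalling; nearly all actives have a fitted effect of over 50% in size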). In short, it runs like this:
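Quantitative HTS for antagonism: PGC/ERR cells received compounds after 6 h attachment and were incubated 18 h at 37 C, with luminescence (One-Glo) as the endpoint.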

A short description of test [10]: qHTS assay to identify small molecule agonists of the estrogen related receptor signaling pathway with the pleiotropic PPARgamma coactivator (PGC) (AID 1224823). In short, it runs like this:
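Cell-based luciferase assay in the NTP-supplied PGC/ERR line, 2,000 cells/well; 18 h compound exposure at 37 C, luminescence after One-Glo.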

Results filed as inconclusive are left out. Values without a mark were called inactive. Activity calls are given as the source filed them. Unless noted, calls come from the whole dose curve; as a rule, active = well fitted curve in the direction sought with a large enough effect in the repeat runs; inconclusive = weak or mixed curves; inactive = no such curve, though single readings can be large; an effect the other way counts as inactive or inconclusive.
% is set by controls: 0 for no effect and ±100 for the full control effect.

Chain of Retinoic acid receptor RXR-alpha (Homo sapiens) (P19793 whole entry, looked up): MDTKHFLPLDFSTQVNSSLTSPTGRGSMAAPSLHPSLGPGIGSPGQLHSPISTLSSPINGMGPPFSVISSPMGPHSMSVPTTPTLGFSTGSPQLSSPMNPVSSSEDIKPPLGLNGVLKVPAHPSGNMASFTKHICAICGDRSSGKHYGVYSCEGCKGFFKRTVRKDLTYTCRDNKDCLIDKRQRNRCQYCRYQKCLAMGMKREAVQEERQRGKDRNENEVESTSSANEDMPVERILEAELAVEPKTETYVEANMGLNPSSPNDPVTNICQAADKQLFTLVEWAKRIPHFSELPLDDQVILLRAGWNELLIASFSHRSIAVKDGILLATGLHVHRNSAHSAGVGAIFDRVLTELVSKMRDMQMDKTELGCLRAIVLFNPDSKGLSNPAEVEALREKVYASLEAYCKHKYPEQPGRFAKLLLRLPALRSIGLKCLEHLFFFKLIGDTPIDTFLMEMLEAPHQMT

In the case of `O=C(O)CN(CCN(CC(=O)O)CC(=O)O)CCN(CC(=O)O)CC(=O)O`, the activation in test [1] is 6.5% [at 15.8 µM]. Moreover, the activity change, negative = cytotoxicity in [2] is 2.65% [at 15.8 µM]; in [3], 4.77% [at 19 µM]. Besides, the activity, negative = inhibition in [4] is -10.7% [at 19 µM]. Besides, the Potency result in [5] was “inactive”. Besides, the result in test [6], in [7], in [8], in test [9] and in [10] was inactive.

For `Cc1onc(-c2ccccc2)c1C(=O)Cl`, the Potency entry in test [1], in [2], in test [4] and in test [5] was “inactive” throughout.

Turning to `CCC/C=C/CO`, the Potency result in [1], in test [2] and in test [5] was “inactive” in each case. Besides, the molecule was classed as inactive in [3].

Take `CN(C)Cc1ccccc1`: the Potency entry in test [1], in [2], in test [4] and in test [5] was “inactive” in each case. For the same molecule, in test [3], the call was inactive.

For `O=C(O)[C@@H]1CSCN1`, the Potency result in [1], in test [2], in [4] and in test [5] was “inactive” throughout.

Take `C=C(C)C(=O)OCCOP(=O)(O)O`: the Potency entry in test [1], in [2], in [4] and in test [5] was “inactive” in each case.

On to `CC(C)CC(=O)OCc1ccccc1`, for which the Potency entry in [1], in [2], in [4] and in test [5] was “inactive” in each case.

In the case of `CC(C)(C)C1CCCCC1=O` (stereo not given), the Potency entry in test [1], in test [2], in [4] and in test [5] was “inactive” throughout. Besides, the result in test [3] was inactive.

For the molecule `CNCCC(Oc1ccccc1OC)c1ccccc1` (stereo not given), the Potency entry in [1] and in [2] was “inactive” each time. The call in test [3], in test [6], in test [7], in [8], in test [9] and in test [10] was inactive.

On to `CCCCC1CCC(=O)O1` (stereo not given), for which the Potency result in test [1], in [2], in test [4] and in test [5] was “inactive” throughout.

As for `CCCCCCCCOC(=O)CCCCCCCCC(=O)OCCCCCCCC`, the Potency in test [1] is 9.77 µM (active). The Potency result in test [2] and in test [5] was “inactive” throughout. In addition, the molecule was classed as inactive in test [3].

As for `CC(C)NCC(O)COc1ccc(CCOCC2CC2)cc1` (stereo not given), the Potency result in [1], in [2], in [4] and in test [5] was “inactive” each time. Further, the result in [3] and in test [6] was inactive.

For the molecule `CO[C@@]1(NC(=O)CSCC#N)C(=O)N2C(C(=O)O)=C(CSc3nnnn3C)CS[C@@H]21`, the Potency entry in test [1], in [2], in test [4] and in test [5] was “inactive” each time. The call in [3] and in [6] was inactive.

Turning to `O=c1[nH]c(=O)n([C@H]2C[C@H](O)[C@@H](CO)O2)cc1C(F)(F)F`, the Potency entry in [1], in test [2], in test [4] and in test [5] was “inactive” each time.

Regarding `COc1nc(C)nc(NC(=O)NS(=O)(=O)c2ccccc2OCCCl)n1`, the Potency entry in [1], in test [2], in [4] and in [5] was “inactive” each time.

For the molecule `Cc1ncc(CO)c(CN)c1O`, the Potency entry in [1], in test [2], in [4] and in test [5] was “inactive” each time.

In the case of `O=C1CCCCCCCCCCC(=O)OCCO1`, the Potency entry in test [1], in test [2] and in test [5] was “inactive” throughout. Further, the molecule was called inactive in [3].

Turning to `O=C(C(Cl)Cl)N1CCOC12CCCCC2`, the Potency entry in test [1], in test [2], in [4] and in [5] was “inactive” in each case.

For the molecule `CN(C)CC[C@@H](c1ccc(Cl)cc1)c1ccccn1`, the Potency result in [1] and in [2] was “inactive” in each case. Besides, the outcome in test [3] and in test [6] was inactive.

On to `NC/C=C/C(=O)O`, for which the Potency entry in test [1], in [2], in test [4] and in test [5] was “inactive” in each case. The molecule was called inactive in [3], in test [6], in test [7], in test [8], in [9] and in [10].

As for `CC(C)CCCCCCc1ccc(OCCOCCO)cc1`, the Potency result in [1], in [2], in test [4] and in test [5] was “inactive” each time.

Regarding `Cn1cnc2c(F)c(Nc3ccc(Br)cc3Cl)c(C(=O)NOCCO)cc21`, the Potency entry in test [1], in test [2], in test [4] and in [5] was “inactive” in each case.

Regarding `CCOC(=O)C(Br)c1ccccc1` (stereo not given), the Potency entry in [1], in test [2], in [4] and in test [5] was “inactive” in each case.

Consider `CCCNC(C)C(=O)Nc1c(C)csc1C(=O)OC` (stereo not given), for which the Potency entry in test [1], in [2], in [4] and in test [5] was “inactive” in each case. In addition, in test [3], the call was inactive.

In the case of `CCCCNc1cc(C(=O)O)cc(S(N)(=O)=O)c1Oc1ccccc1`, the Potency entry in test [1], in test [2], in [4] and in [5] was “inactive” throughout. Further, the molecule was classed as inactive in test [3] and in test [6].

For `CN1CCN(c2c(F)cc3c(=O)c(C(=O)O)cn(CCF)c3c2F)CC1`, the Potency entry in test [1], in test [2], in [4] and in [5] was “inactive” each time.

Take `Cc1ccc(C)c(N)c1`: the Potency entry in test [1], in [2], in test [4] and in test [5] was “inactive” each time.

In the case of `CCCCCCn1c(=O)c2c(ncn2C)n(C)c1=O`, the Potency entry in test [1], in test [2], in [4] and in test [5] was “inactive” each time.

For the molecule `O=CCCc1ccccc1`, in test [1], the Potency is 19.5 µM (active). Also, the Potency result in test [2] and in [5] was “inactive” in each case. Also, in test [3], the result was inactive.

`CC(=O)Oc1cc(C(C)C)c(OCCN(C)C)cc1C`: the Potency entry in test [1] and in test [2] was “inactive” throughout. Besides, the result in [3] and in [6] was inactive.

Consider `O=C1N(c2ccccc2)c2ccccc2C1(Cc1ccncc1)Cc1ccncc1`, for which the Potency entry in test [1], in [2], in test [4] and in [5] was “inactive” throughout. For the same molecule, the call in test [3], in test [6], in test [7], in [8] and in [10] was inactive.

With `NCCC(O)(P(=O)(O)O)P(=O)(O)O`, the Potency entry in test [1], in [2], in test [4] and in test [5] was “inactive” in each case.

Take `CC1=C2[C@H](/C=C(\C)C(=O)O)CC[C@@H](C)[C@H]2CC1`: the Potency in [2] was 45.3 µM (active). Further, the molecule was classed as inactive in test [3]. In test [4], the Potency entry was “inactive”.

With `Cc1c(N)cccc1N`, the Potency entry in test [2] is “inactive”. Also, in test [3], the molecule was called inactive.

Regarding `CN(C)CCOc1ccccc1Cc1ccccc1`, the Potency entry in [1], in [4] and in test [5] was “inactive” throughout. In test [3], the call was inactive.

`CN1CCN(C2=Nc3cc(F)ccc3Cc3ccccc32)CC1`: the Potency entry in test [1], in test [4] and in [5] was “inactive” throughout.
